Molecules are shown by their SMILES. Inconclusive results are not listed. Calls of active or inactive are those of the source. Calls come from the whole dose curve; as a rule, active = well fitted cell-killing curve with a large enough effect; inconclusive = small, poorly fitted or top-dose-only effect, or effect the other way; inactive = flat fitted curve, though single readings scatter. Where a SMILES comes first, the peptide text is derived from it. The star is where a group is joined. βNA = c1ccc2cc(N*)ccc2c1; Cbz = O=C(OCc1ccccc1)*
% is set by controls: 0 for no effect and ±100 for the full control effect.

This assay deals with JEG-3. Put plainly: Primary qHTS to identify gynecologic anti-cancer compounds using libraries of approved drugs and bioactive compounds (AID 1345084). Note: nearly all actives have a fitted effect of over 55% in size. Particulars: Gynecologic cancer cell panel viability, ATPlite luminescence, 48 h; series mostly up to 57.5 µM; activity change, negative = cytotoxicity: at the top concentration. The gist of the method:
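Five-point cytotoxicity, 48 h drug exposure at 37 C, 5% CO2, on cells seeded 16 h beforehand. ATP content read by ATPlite luminescence.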
For orientation: In qHTS, concentration-response curves come from the screen itself.
With `C/C(=C\CCC1(C)C2CC3C(C2)C31C)C(=O)O` (centres undefined), the “activity change, negative = cytotoxicity” value is 8.58% (inactive).

Turning to `CCCC1=CC2=C(CO1)C(=O)C(C)(O)C(OC(=O)c1c(C)cc(OC)cc1O)C2` (centres undefined), the “activity change, negative = cytotoxicity” value was -1.63% [at 25.3 µM] (inactive).

On to `COc1cnc(-n2cnc(C)n2)c2[nH]cc(C(=O)C(=O)N3CCN(C(=O)c4ccccc4)CC3)c12`, for which the “activity change, negative = cytotoxicity” value is 1.13% (inactive).

On to `CCCC/C=C\CCCCCc1cc(=O)c2ccccc2n1C`, for which the “activity change, negative = cytotoxicity” value was 3.15% [at 38.5 µM] (inactive).

For `CCN1CCN(C(=O)N[C@@H](C(=O)N[C@@H]2C(=O)N3[C@@H]2SC(C)(C)[C@@H]3C(=O)O)c2ccccc2)C(=O)C1=O`, the “activity change, negative = cytotoxicity” value was 3.11% (inactive).

Turning to `C[C@@H]1O[C@@H](O[C@@H]2[C@@H](O)[C@H](O[C@H]3[C@H](O[C@H]4CC[C@@]5(C)C(CC[C@]6(C)C5CC=C5[C@@H]7CC(C)(C)CC[C@]7(C(=O)O[C@@H]7O[C@H](CO)[C@@H](O)[C@H](O)[C@H]7O)CC[C@]56C)C4(C)C)O[C@H](C(=O)O)[C@@H](O)[C@@H]3O)OC[C@H]2O)[C@H](O)[C@H](O)[C@H]1O` (some centres undefined), the activity change, negative = cytotoxicity is -0.837% [at 11.6 µM] (inactive).

Consider `COC(=O)C1=COC(O[C@@H]2O[C@H](CO)[C@@H](O)[C@H](O)[C@H]2O)/C(=C\COC(=O)/C=C/c2ccccc2)C1CC(=O)OCCc1ccc(O)cc1` (some centres undefined), for which the “activity change, negative = cytotoxicity” value was -3.39% [at 25.3 µM] (inactive).

As to `C=CC(C)(O)CC/C=C(\C)C1CC=C(C)C(=O)O1` (centres undefined), the “activity change, negative = cytotoxicity” value was 11.9% (inactive).

For `COc1cc(/C=C/C(=O)OC[C@H]2O[C@@H](OC3CC(C)=C(C(=O)O)C(C)(C)C3)[C@H](O)[C@@H](O)[C@@H]2O)cc(OC)c1O` (some centres undefined), the “activity change, negative = cytotoxicity” value was 3.49% [at 25.3 µM] (inactive).

`CC1(C)C[C@H](O)C[C@@]2(C)[C@H]1[C@H](O)C=C1COC(=O)[C@@]12O`: the “activity change, negative = cytotoxicity” value was -1.19% (inactive).

As to `O=C(O)Cc1cn([C@@H]2O[C@H](CO)[C@@H](O)[C@H](O)[C@H]2O[C@@H]2O[C@H](CO)[C@@H](O)[C@H](O)[C@H]2O)c2ccccc12`, the “activity change, negative = cytotoxicity” value is 6.05% [at 25.3 µM] (inactive).

In the case of `C=C1CC[C@@]2(OC1)O[C@H]1CC3[C@@H]4CC=C5C[C@@H](O)C[C@@H](O[C@@H]6OC[C@H](O)[C@H](O)[C@H]6O[C@@H]6O[C@@H](C)[C@H](O)[C@@H](O)[C@H]6O)[C@]5(C)C4CC[C@]3(C)[C@H]1[C@@H]2C` (some centres undefined), the “activity change, negative = cytotoxicity” value is -16.7% [at 25.3 µM] (inactive).

Regarding `CC(C)CC(NC(=O)OCc1ccccc1)C(=O)NC(CC(C)C)C(=O)NC(CCC(=O)O)C(=O)Nc1ccc2ccccc2c1` (stereo not drawn) (Cbz-Leu-Leu-Glu-βNA; configuration not given here), the “activity change, negative = cytotoxicity” value is -8.72% (inactive).

On to `OC[C@@]1(O)CO[C@H](OC[C@H]2O[C@@H](OC(CCCCc3ccc(O)cc3)CCc3ccc(O)cc3)[C@H](O)[C@@H](O)[C@@H]2O)[C@@H]1O` (some centres undefined), for which the “activity change, negative = cytotoxicity” value was -1.18% [at 25.3 µM] (inactive).

As to `Nc1ccc(-n2nc(C(F)(F)F)cc2C(F)(F)F)cc1`, the “activity change, negative = cytotoxicity” value is -1.54% (inactive).

As to `C/C(=C\C(=O)C[C@@]12C(=O)O[C@]3(C)CC[C@H]1C[C@H]23)C(N)=O`, the “activity change, negative = cytotoxicity” value is 0.877% (inactive).

For the compound `Nc1ncnc2c1C(=O)N(c1ccc(C3CCC(CC(=O)O)CC3)cc1)CCO2` (centres undefined), the “activity change, negative = cytotoxicity” value was 6.31% (inactive).

Turning to `COC1OC(=O)C2=C1C1(C)CCCC(C)(C)C1CC2O` (centres undefined), the “activity change, negative = cytotoxicity” value is 2.27% (inactive).

As to `C=C(CC/C=C(\C)C(=O)O)C1(O)CC=C(C)CC1` (centres undefined), the “activity change, negative = cytotoxicity” value is 0.217% (inactive).

As for `CC(C)Oc1ccc(-c2nc(-c3cccc4c3CCC4NCCC(=O)O)no2)cc1C#N` (centres undefined), the “activity change, negative = cytotoxicity” value was -5.39% (inactive).

With `C=C1CC[C@@]2(OC1)O[C@H]1CC3[C@@H]4CC=C5C[C@H](O[C@H]6OC[C@@H](O)C(O)[C@@H]6O[C@@H]6O[C@@H](C)[C@H](O)[C@@H](O[C@@H]7O[C@H](CO)[C@@H](O)[C@H](O)[C@H]7O)[C@H]6O)C[C@@H](O)[C@]5(C)C4CC[C@]3(C)[C@H]1[C@@H]2C` (some centres undefined), the activity change, negative = cytotoxicity was -8.07% [at 11.6 µM] (inactive).

For the compound `CC(C)c1cc2c(c(O)c1O)[C@@]13CCCC(C)(C)C1[C@@H](O)[C@@H]2OC3=O` (some centres undefined), the “activity change, negative = cytotoxicity” value is -2.1% [at 38.5 µM] (inactive).

On to `COc1cccc(C)c1C(=O)O[C@@H]1C[C@H](O[C@H]2[C@H](O)C[C@H](O[C@@H]3CCC[C@H]4[C@H]3C=C[C@@H]3CCCC/C=C/[C@H]5C=C(C(=O)O)[C@@H](C)C[C@@]56OC(=O)C(=C6O)OC(=O)[C@@]34C)O[C@@H]2C)O[C@H](C)[C@H]1O`, for which the activity change, negative = cytotoxicity was -0.859% [at 11.6 µM] (inactive).

On to `CC(=O)OC1C(CO)OC(O[C@H]2[C@H](OC(=O)[C@]34CCC(C)(C)C[C@H]3C3=CCC5[C@@]6(C)CC[C@H](O[C@@H]7O[C@H](C(=O)O)[C@@H](O)[C@H](O[C@@H]8OC[C@@H](O)[C@H](O)[C@H]8O)[C@H]7O[C@@H]7O[C@H](CO)[C@H](O)[C@H](O)[C@H]7O)[C@@](C)(C=O)C6CC[C@@]5(C)[C@]3(C)C[C@H]4O)O[C@H](C)[C@H](OC3OC(C)C(OC4OCC(O)C(O)C4O)C(O)C3O)[C@@H]2O)C(O)C1O` (some centres undefined), for which the activity change, negative = cytotoxicity was 3.7% [at 6.55 µM] (inactive).

These data come from PubChem BioAssay (NCATS).
